ChEMBL document CHEMBL1961873, “Compounds: GSK PKIS; Assays: Nanosyn kinase panel” (2012)
Values joined by “and” are separate entries in the source; they are usually repeats but may differ in a detail not shown here. Equal entries are not always repeated.

Columns and labels:
[1] = tested on: Tyrosine-protein kinase ABL1 (Homo sapiens), P00519 [T315I]; conditions: at 1 µM
[2] = tested on: Tyrosine-protein kinase ABL1 (Homo sapiens), P00519 [Y253F]; conditions: at 0.1 µM
[3] = tested on: Tyrosine-protein kinase ABL1 (Homo sapiens), P00519 [Y253F]; conditions: at 1 µM
[4] = target: Tyrosine-protein kinase ABL1 (Homo sapiens) (UniProt P00519); conditions: at 0.1 µM
[5] = target: Tyrosine-protein kinase ABL1 (Homo sapiens) (UniProt P00519); conditions: at 1 µM
[6] = target: ALK tyrosine kinase receptor (Homo sapiens) (UniProt Q9UM73); conditions: at 0.1 µM
Chain of ALK tyrosine kinase receptor (Homo sapiens) (Q9UM73 19-1620 limits assumed): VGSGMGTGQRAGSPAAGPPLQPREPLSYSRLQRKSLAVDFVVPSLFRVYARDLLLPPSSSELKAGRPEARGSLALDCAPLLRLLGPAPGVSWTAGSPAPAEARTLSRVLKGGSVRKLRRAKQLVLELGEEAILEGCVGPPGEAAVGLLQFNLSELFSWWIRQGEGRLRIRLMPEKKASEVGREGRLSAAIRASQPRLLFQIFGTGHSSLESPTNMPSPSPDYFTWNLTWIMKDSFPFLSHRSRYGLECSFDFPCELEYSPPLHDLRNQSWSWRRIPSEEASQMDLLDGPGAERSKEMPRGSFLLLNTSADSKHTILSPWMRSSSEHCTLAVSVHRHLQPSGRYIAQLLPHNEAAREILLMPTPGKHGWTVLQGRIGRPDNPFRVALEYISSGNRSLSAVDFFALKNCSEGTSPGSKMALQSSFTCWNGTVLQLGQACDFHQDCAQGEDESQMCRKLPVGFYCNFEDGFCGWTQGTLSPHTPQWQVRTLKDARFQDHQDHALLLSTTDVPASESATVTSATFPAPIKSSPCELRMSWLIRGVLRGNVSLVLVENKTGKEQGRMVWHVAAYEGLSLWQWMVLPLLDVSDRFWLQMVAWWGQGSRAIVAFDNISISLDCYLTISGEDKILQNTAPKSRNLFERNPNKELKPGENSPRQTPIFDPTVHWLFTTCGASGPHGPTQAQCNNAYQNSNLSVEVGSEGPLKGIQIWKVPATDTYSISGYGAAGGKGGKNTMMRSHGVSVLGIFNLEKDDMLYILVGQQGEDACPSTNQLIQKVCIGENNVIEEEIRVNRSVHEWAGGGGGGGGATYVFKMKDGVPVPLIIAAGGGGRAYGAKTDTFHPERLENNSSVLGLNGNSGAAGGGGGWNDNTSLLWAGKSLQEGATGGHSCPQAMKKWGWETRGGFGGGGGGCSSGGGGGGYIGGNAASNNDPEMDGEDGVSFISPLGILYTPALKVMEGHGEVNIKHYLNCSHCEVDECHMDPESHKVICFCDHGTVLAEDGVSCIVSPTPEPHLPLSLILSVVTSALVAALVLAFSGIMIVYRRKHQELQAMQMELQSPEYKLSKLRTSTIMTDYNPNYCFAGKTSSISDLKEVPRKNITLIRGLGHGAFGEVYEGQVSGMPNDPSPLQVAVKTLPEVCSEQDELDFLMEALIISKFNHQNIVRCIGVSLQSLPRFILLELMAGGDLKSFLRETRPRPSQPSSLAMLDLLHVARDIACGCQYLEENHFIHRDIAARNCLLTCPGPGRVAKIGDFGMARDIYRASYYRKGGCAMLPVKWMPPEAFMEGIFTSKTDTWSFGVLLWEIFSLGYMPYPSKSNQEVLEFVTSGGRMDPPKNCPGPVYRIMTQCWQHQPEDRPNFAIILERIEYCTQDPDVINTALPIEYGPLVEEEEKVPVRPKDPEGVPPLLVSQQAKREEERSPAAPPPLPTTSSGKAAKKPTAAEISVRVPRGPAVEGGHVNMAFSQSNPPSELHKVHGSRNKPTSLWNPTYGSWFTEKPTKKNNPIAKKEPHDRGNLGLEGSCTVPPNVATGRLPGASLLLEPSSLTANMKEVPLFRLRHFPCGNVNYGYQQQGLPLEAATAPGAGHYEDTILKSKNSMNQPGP

[7] = target: ALK tyrosine kinase receptor (Homo sapiens) (UniProt Q9UM73); conditions: at 1 µM
[8] = target: Tyrosine-protein kinase ABL2 (Homo sapiens) (UniProt P42684); conditions: at 0.1 µM
Chain of Tyrosine-protein kinase ABL2 (Homo sapiens) (P42684 whole entry): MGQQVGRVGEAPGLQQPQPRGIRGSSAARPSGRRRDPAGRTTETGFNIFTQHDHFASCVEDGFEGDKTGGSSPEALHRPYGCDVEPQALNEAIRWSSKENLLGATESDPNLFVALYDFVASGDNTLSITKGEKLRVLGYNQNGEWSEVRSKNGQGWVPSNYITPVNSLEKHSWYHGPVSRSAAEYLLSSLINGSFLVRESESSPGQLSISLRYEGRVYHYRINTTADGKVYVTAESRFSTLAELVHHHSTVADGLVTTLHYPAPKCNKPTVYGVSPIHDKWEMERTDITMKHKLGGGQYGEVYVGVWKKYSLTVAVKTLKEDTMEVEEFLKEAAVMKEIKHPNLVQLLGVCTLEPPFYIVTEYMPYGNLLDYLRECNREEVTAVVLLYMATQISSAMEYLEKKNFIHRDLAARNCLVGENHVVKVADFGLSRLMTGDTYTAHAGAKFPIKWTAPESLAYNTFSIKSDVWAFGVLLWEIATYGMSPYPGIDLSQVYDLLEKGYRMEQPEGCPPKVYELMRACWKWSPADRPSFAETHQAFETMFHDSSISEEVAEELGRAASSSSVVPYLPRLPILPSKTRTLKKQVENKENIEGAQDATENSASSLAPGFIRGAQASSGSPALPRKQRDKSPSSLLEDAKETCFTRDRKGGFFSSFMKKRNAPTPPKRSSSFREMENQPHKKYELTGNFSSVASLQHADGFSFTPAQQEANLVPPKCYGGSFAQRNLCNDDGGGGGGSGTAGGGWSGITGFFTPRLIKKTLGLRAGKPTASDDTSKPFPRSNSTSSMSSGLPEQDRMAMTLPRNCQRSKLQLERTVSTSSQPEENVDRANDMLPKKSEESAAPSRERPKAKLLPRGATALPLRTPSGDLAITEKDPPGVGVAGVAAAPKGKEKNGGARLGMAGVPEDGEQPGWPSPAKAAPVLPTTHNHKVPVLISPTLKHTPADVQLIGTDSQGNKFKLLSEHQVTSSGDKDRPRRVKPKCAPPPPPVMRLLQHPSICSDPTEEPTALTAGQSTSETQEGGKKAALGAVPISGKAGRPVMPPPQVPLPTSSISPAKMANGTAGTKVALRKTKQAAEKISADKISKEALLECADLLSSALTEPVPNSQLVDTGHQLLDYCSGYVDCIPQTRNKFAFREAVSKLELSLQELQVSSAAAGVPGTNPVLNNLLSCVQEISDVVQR

[9] = target: Tyrosine-protein kinase ABL2 (Homo sapiens) (UniProt P42684); conditions: at 1 µM
[10] = target: Tyrosine-protein kinase receptor UFO (Homo sapiens) (UniProt P30530); conditions: at 0.1 µM;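 also: values are mean percent inhibition of AXL from the GSK PKIS screen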
Chain of Tyrosine-protein kinase receptor UFO (Homo sapiens) (P30530 whole entry): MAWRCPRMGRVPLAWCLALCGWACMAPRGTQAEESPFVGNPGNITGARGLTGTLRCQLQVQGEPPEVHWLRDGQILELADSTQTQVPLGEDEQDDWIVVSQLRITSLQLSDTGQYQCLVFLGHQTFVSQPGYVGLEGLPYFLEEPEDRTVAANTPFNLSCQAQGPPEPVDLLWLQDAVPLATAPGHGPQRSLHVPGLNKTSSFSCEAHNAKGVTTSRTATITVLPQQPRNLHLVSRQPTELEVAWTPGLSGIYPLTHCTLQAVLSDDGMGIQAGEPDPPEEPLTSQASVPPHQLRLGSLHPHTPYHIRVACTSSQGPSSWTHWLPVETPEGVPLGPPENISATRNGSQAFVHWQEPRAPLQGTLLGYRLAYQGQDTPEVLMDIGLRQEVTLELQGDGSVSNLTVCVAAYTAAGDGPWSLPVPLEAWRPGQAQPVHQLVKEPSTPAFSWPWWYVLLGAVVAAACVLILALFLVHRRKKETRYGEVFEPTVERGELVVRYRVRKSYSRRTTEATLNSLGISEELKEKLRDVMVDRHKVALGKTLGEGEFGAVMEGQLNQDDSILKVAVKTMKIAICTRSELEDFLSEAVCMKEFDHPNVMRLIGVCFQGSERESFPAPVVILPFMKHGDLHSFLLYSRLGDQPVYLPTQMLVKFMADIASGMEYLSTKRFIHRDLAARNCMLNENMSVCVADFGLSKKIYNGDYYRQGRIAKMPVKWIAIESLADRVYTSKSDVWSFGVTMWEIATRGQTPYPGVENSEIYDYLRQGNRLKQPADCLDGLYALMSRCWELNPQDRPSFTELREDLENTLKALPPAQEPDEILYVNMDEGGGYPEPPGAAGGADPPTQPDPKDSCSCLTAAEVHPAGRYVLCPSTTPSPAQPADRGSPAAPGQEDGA

| SMILES | inhibition [1] | inhibition [2] | inhibition [3] | inhibition [4] | inhibition [5] | inhibition [6] | inhibition [7] | inhibition [8] | inhibition [9] | inhibition [10] |
| --- | --- | --- | --- | --- | --- | --- | --- | --- | --- | --- |
| COc1cc(N2CCN(C(C)C)CC2)ccc1Nc1nc(Nc2cccc(F)c2C(=O)O)c2cc[nH]c2n1 | 7.98% | 4.3% | 5.73% | 5.38% | 5.63% | 68.1% | 80.7% | 4.02% | 5.35% | 2.71% |
| CNC(=O)c1ncccc1Nc1nc(Nc2cc3c(cc2OC)CCCN3C(=O)CN(C)C)nc2[nH]ccc12 | 2.23% | 3.84% | 3.74% | 4.98% | 7.6% | 94.4% | 90.8% | 2.06% | 5.83% | 10.8% |
| Cc1cc(O)cc(C)c1/C=C/c1cncc(C(N)=O)c1 | 7.26% | 27.8% | 73.6% | 15.1% | 66% | 3.62% | 4.41% | 12.2% | 59.3% | -2.07% |
| Fc1ccc(Nc2nccc(-c3c(-c4ccc(C(F)(F)F)cc4)nn4ncccc34)n2)cc1F | 0.93% | 3.58% | 2.19% | 5.29% | 5.12% | 3.18% | 6.53% | 3.43% | 4.03% | -5.49% |
| CS(=O)(=O)CCNCc1ccc(-c2ccc3ncnc(Nc4ccc(OCc5ccccc5)cc4)c3c2)o1 | 4.95% | 2.39% | 4.13% | 5.38% | 5.59% | 2.33% | 2.76% | 2.73% | 4.87% | -3.92% |
| COc1cc(N2CCN(C(C)C)CC2)ccc1Nc1nc(Nc2cccc3ncccc23)c2cc[nH]c2n1 | 0.12% | 0.03% | 2.91% | 1.91% | 9.59% | 51.7% | 86.3% | 4.93% | 8.07% | 1.7% |
| c1cnn2ncc(-c3ccnc(NCCCN4CCOCC4)n3)c2c1 | 3.23% | 4.67% | 1.93% | 2.22% | 6.5% | 2.15% | 3.78% | 2.25% | 1.19% | -7.99% |
| Cc1c2ccc(N(C)c3ccnc(Nc4cccc(S(N)(=O)=O)c4)n3)cc2nn1C | 52.2% | 43.4% | 83.3% | 16.7% | 64.5% | 1.38% | 18.8% | 19.5% | 62.8% | -8.43% |
| NC(=O)c1ccc2c(-c3ccnc(NCCCO)n3)c(-c3ccc(F)cc3)nn2c1 | 6.37% | 7.28% | 8.72% | 4.37% | 13.2% | 3.18% | 7.82% | 4.85% | 10.1% | -6.77% |
| CN1CCC(n2cnc(-c3ccc(F)cc3)c2-c2ccnc(NCCO)n2)CC1 | 6.42% | 2.79% | 4.11% | 3.67% | 6.5% | 3.71% | 5.43% | 3.07% | 2.99% | -4.58% |
| COc1cccc(Nc2nccc(-c3cnn4ncccc34)n2)c1 | 30% | 7.39% | 39.2% | 4.97% | 40.9% | 5.36% | 32.3% | 6.41% | 44.2% | -0.07% |
| O=C(Nc1n[nH]c2nnc(-c3cccnc3)cc12)C1CC1 | 3.43% | 0.48% | 3.53% | 3.47% | 6.91% | 0.19% | 1.54% | 0.77% | 3.61% | 0.08% |
| NS(=O)(=O)c1cccc(N/C=C2\C(=O)Nc3ccccc32)c1 | 8.55% | 5.67% | 11% | 3.17% | 10.9% | 2.94% | 12.7% | 4.2% | 13.3% | -7.48% |
| CNC(=O)c1sc(-n2cnc3cc(OC)c(OC)cc32)cc1OCc1ccccc1C(F)(F)F | 4.16% | 2.46% | 10.3% | 8.39% | 17.2% | 3.52% | 5.76% | 5.79% | 13.2% | -4.3% |
| COc1cc2c(cc1Nc1nc(Nc3cccc(F)c3C(N)=O)c3cc[nH]c3n1)N(C(=O)CN1CCN(C(C)C)CC1)CC2 | 2.05% | -2.26% | 1.07% | -1.27% | -0.09% | 62.8% | 82.3% | -1.03% | -1.11% | -1.56% |
| CN(c1ccc(NC(=O)NCCN2CCOCC2)cc1)c1ccnc(Nc2ccc(CS(C)(=O)=O)cc2)n1 | 30.3% | 6.51% | 22.1% | 4.29% | 21.8% | 2.33% | 5.11% | 6.09% | 36% | -1.83% |

| SMILES | inhibition [1] | inhibition [2] | inhibition [3] | inhibition [4] | inhibition [5] | inhibition [6] | inhibition [7] | inhibition [8] | inhibition [9] | inhibition [10] |
| --- | --- | --- | --- | --- | --- | --- | --- | --- | --- | --- |
| O=C(O[C@H]1CN[C@H](C#Cc2cc3ncnc(Nc4ccc5c(cnn5Cc5ccccc5)c4)c3s2)C1)N1CCOCC1 | 0.36% | -0.26% | 0.7% | -0.22% | 2.55% | -0.47% | 0.05% | -0.58% | 2.25% | 0.41% |
| CS(=O)(=O)Nc1ccc(-c2ccc3c(NC(=O)C4CC4)n[nH]c3c2)cc1 | 16.9% | 5.2% | 9.04% | 3.79% | 9.67% | 3.16% | 11% | 2.46% | 4.71% | -3.54% |
| CCn1c(-c2nonc2N)nc2cncc(C(=O)NCCNC)c21 | 5.14% | 8.7% | 7.62% | 3.3% | 5.3% | 1.99% | 4.23% | 2.36% | 4.11% | -8.56% |
| COC(=O)Nc1nc2ccc(Oc3ccc(NC(=O)Nc4cc(C(F)(F)F)ccc4F)cc3)cc2s1 | 92.6% | 32.2% | 75.7% | 42.7% | 79.8% | 0.95% | 6.26% | 51.4% | 73.6% | 13.7% |
| CCOc1ccc2c(-c3ccnc(Nc4cc(OC)cc(C(F)(F)F)c4)n3)cnn2n1 | 3.15% | 2.66% | 7.81% | 5.8% | 11.5% | -0.08% | 1.27% | 6.07% | 9.53% | 0.45% |
| CN1CCC(C(=O)Nc2n[nH]c3nc(-c4ccc(O)cc4)c(Br)cc23)CC1 | 22.5% and 15.6% | 3.92% and 2.19% | 15.1% and 9.74% | 0.28% and 3.94% | 10.7% and 12.2% | 2.7% and 5.6% | 31.6% and 35.4% | -0.95% and 2.31% | 4.33% and 4.83% | -5.65% and -3.46% |
| CS(=O)(=O)CCNCc1ccc(-c2ccc3ncnc(Nc4ccc(OCc5cccc(C(F)(F)F)c5)cc4)c3c2)o1 | 2.39% | 2.96% | 3.54% | 6.46% | 8.69% | 3% | 5.12% | 4.21% | 8.35% | -6.74% |
| NS(=O)(=O)c1ccc(N/N=C2\C(=O)Nc3cccc(CCc4ccncc4)c32)cc1 | 6.34% | 3.29% | 8.15% | 3.11% | 4.4% | 1.31% | 4.47% | 2.11% | 3.55% | -0.12% |
| O=C1Nc2ccccc2/C1=C1\CCc2cc(O)ccc21 | 16.2% | 5% | 15.6% | 3.68% | 15% | 5.54% | 25.4% | 2.63% | 9.37% | -8.77% |
| CNC(=O)c1cncc(/C=C/c2ccccc2C)c1 | 4.28% | 6.17% | 31.7% | 5.99% | 25.9% | 4.09% | 4.22% | 6.78% | 16.1% | -3.18% |
| CC1=C(C(=O)Nc2ccc3[nH]nc(C)c3c2)C(c2ccc(C(F)(F)F)cc2)CC(=O)N1 (stereo not given) | 2.86% | 4.61% | 1.36% | 7.68% | 9.26% | 3.26% | 6.8% | 7.56% | 7.08% | -3.17% |
| CS(=O)(=O)CCNCc1ccoc1-c1ccc2ncnc(Nc3ccc(OCc4ccccc4)cc3)c2c1 | 0.75% | 0.71% | -0.62% | 2.05% | 0.92% | -0.16% | 1.21% | 1.41% | 3.46% | -0.99% |
| Cc1nnc(-c2cccc(-c3ccc(C(=O)NCC4CC4)cc3)c2)o1 | 5.17% | 2.61% | 4.27% | 5.41% | 9.95% | 3.15% | 5.21% | 3.81% | 9.01% | -9.15% |
| N#Cc1cccc(Nc2ncc(-c3ccccc3)o2)c1 | 10.4% | 4.28% | 21.7% | 3.9% | 20.6% | 1.63% | 2.63% | 4.38% | 20.3% | -2.1% |
| Nc1nccc(-c2c(-c3ccc(F)cc3)ncn2C2CCNCC2)n1 | 1.38% and 1.78% | -2.62% and 1.74% | 3.43% and 4.65% | -2.44% and 0.45% | 7.89% and 5.4% | -2.83% and 0.4% | -1.85% and 1.82% | -2.01% and -0.73% | 3% and 19.3% | 3.6% and 1.09% |
